Drawing on PubChem BioAssay (Tox21), this text covers Potency for 40 compounds.

Results filed as inconclusive are left out. Entries that show only a call come without a potency. Active and inactive are the calls of the source. Calls follow the shape of the full dose curve.

Thyrotropin receptor (Homo sapiens), sequence (P16473 whole entry, looked up): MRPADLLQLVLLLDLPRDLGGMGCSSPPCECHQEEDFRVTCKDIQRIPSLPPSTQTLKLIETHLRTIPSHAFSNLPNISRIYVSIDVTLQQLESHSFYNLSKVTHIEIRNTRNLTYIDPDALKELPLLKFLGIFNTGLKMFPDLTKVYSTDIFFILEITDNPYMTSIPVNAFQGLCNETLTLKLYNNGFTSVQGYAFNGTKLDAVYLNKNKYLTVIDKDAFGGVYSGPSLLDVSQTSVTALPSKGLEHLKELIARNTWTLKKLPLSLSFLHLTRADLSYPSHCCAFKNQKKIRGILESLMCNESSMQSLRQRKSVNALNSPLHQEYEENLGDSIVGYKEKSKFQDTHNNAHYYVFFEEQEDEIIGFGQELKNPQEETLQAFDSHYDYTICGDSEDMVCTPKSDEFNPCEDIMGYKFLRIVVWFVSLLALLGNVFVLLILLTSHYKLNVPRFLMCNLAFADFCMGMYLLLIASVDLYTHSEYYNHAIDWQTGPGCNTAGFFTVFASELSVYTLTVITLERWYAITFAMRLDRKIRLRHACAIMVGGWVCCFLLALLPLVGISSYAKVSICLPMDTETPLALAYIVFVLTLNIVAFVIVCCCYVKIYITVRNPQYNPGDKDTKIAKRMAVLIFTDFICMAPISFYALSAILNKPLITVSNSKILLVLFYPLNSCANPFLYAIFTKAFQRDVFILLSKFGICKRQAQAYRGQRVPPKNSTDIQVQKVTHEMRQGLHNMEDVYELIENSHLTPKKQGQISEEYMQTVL

The experiment concerns the target Thyrotropin receptor (Homo sapiens) (UniProt P16473). Kind of experiment: qHTS assay to identify small molecule antagonists of the thyroid stimulating hormone receptor (TSHR) signaling pathway (AID 1259385). Also: nearly all actives have a fitted effect of over 20% in size. The note with it: TSHR-HEK293 cAMP HTRF, TSH-stimulated antagonist mode; series mostly up to 92.4 µM. From the text: U.S. Tox21 Program National Center for Advancing Translational Sciences [NCATS] NIH Chemical Genomics Center [NCGC] U.S. Environmental Protection Agency [EPA] National Institutes of Environmental Health Sciences [NIEHS] National Toxicology Program [NTP] U.S. Food and Drug Administration [FDA] Tox21 Assay Overview: TSHR is the receptor for thyrotropin (thyroid stimulating hormone or TSH), a member of the glycoprotein hormone family. TSH is released by the anterior pituitary gland and is the main regulator of thyroid gland growth and development. Upon binding circulating thyrotropin, a G-protein signal cascade activates adenylyl cyclase and […] cAMP concentration is increased. cAMP is a key second messenger involved extensively in cellular signal transduction pathways associated with the majority of G-protein coupled receptors (GPCRs). The activation of these GPCRs by neurotransmitters, lipids, nucleotides, peptides and hormones results in the activation or the inhibition of plasma membrane-bound adenylate cyclase through heterotrimeric G-proteins. A cell-based TSHR assay can be used to screen chemical compounds that modulate TSHR either in agonist or antagonist mode.
Tox21 Assay Protocol Summary: TSHR-Hek293 cells were dispensed at 800 cells/4uL/well in 1536-well white plates using a Multidrop dispenser. After the assay plates were incubated at a 37C/5% CO2 incubator for 18 hrs, 23 nL of compounds dissolved in DMSO, positive controls or DMSO only was transferred to the assay plate by a pin tool, followed by 1 ul medium containing Ro20-1724. For the antagonist mode screening, 1 uL of TSH was added on the top of the cell/compound mixtures to achieve a final agonist concentration of 1.5 ng/mL. After 30 min of incubation at room temperature, 2.5 ul/well of cAMP-d2 and 2.5 ul/well of anti-cAMP-cryptate were added respectively into the assay plates using a Flying Reagent Dispenser. The plates were incubated at room temperature for 1 hr. The fluorescence intensity in the plates was measured using an Envision plate reader. Each test compound was measured at 15 concentrations and in triplicates.
Consider `COc1cccc(OC)c1`, for which the Potency result is “inactive”. Then `C=C(C)C(=O)OCCC(C)OC(=O)C(=C)C` (stereo not given), with “inactive”. For the compound `OC[C@H]1O[C@@H]2O[C@H]3[C@H](O)[C@@H](O)[C@@H](O[C@H]4[C@H](O)[C@@H](O)[C@@H](O[C@H]5[C@H](O)[C@@H](O)[C@@H](O[C@H]6[C@H](O)[C@@H](O)[C@@H](O[C@H]7[C@H](O)[C@@H](O)[C@@H](O[C@H]8[C@H](O)[C@@H](O)[C@@H](O[C@H]9[C@H](O)[C@@H](O)[C@@H](O[C@H]1[C@H](O)[C@H]2O)O[C@@H]9CO)O[C@@H]8CO)O[C@@H]7CO)O[C@@H]6CO)O[C@@H]5CO)O[C@@H]4CO)O[C@@H]3CO`, the Potency entry is “inactive”. Then `Cn1cnc2c(=O)[nH]c(N)nc21`, with “inactive”; and `COc1nc(C)nc(N)n1`, with “inactive”; and `O=C(CCOCCOCCOCCOCCC(=O)Nc1c(I)cc(I)c(C(=O)O)c1I)Nc1c(I)cc(I)c(C(=O)O)c1I`, with “inactive”. Then `COC(=O)C1=C(C)NC(C)=C(C(=O)OCC(C)=O)C1c1ccccc1[N+](=O)[O-]` (stereo not given), with “inactive”.

On to `CO[Si](CCCNCCC[Si](OC)(OC)OC)(OC)OC`, for which the Potency entry is “inactive”. Regarding `CN(C)CCOC(c1ccc(Cl)cc1)c1ccccn1` (stereo not given), the Potency result is “inactive”. Then `CC(C)CCCCCCN`, with “inactive”. Regarding `CCCCC=O`, the Potency result is “inactive”. Then `CCCc1ccc(N)cc1`, with “inactive”.

For the compound `CO[Si](OC)(OC)OC`, the Potency entry was “inactive”. The value for `Cc1ccccc1Br` was “inactive”; that for `O=C(O)C(O)[C@H](O)[C@@H](O)[C@H](O)[C@H](O)CO` (stereo not given in full) was “inactive”. With `CC(C)[C@H](N)C(=O)OCCOCn1cnc2c(=O)[nH]c(N)nc21`, the Potency result is “inactive”. The value for `CCOC(=O)Nc1ccc2c(c1)N(C(=O)CCN1CCOCC1)c1ccccc1S2` was “inactive”. The value for `CC(C)(C)N(CCO)CCO` was “inactive”; that for `COc1cccc(Br)c1` was “inactive”.

For the compound `Nc1nc2c(ncn2CCC(CO)CO)c(=O)[nH]1`, the Potency entry is “inactive”. Then `Cc1ccc(N)cc1[N+](=O)[O-]`, with “inactive”; and `OCC(O)[C@@H](O)[C@H](O)[C@H](O)CO[C@H]1O[C@H](CO)[C@@H](O)[C@H](O)[C@H]1O` (stereo not given in full), with “inactive”; and `CCCC(C)CO` (stereo not given), with “inactive”. The value for `CC(=O)CCc1ccc(O)cc1` was “inactive”; that for `N#CC1(O)CCCCC1` was “inactive”; that for `CC1CCN(CCCC(=O)c2ccc(F)cc2)CC1` was “inactive”. Then `CC(=O)c1ccc(C)cc1`, with “inactive”; and `CC1(C)OC(=O)Nc2ccc(Br)cc21`, with “inactive”; and `COC(=O)[C@H]1[C@H]2C[C@@H]3c4[nH]c5cc(OC)ccc5c4CCN3C[C@H]2C[C@@H](OC(=O)COc2ccc(OC)cc2)[C@@H]1OC`, with “inactive”.

Regarding `CCCCCCOC(=O)CC(CC(=O)OCCCCCC)(OC(=O)CCC)C(=O)OCCCCCC`, the Potency entry was “inactive”. Regarding `COc1ccc2cc(C=O)ccc2c1`, the Potency result is “inactive”. The value for `COc1cc(CCC(C)=O)ccc1O` was “inactive”; that for `NC(CS)C(=O)O` (stereo not given) was “inactive”. Then `CCCC=O`, with “inactive”.

Consider `CCO[Si](CCCN=C=O)(OCC)OCC`, for which the Potency entry is “inactive”. As for `OCCN1C[C@H](O)[C@@H](O)[C@H](O)[C@H]1CO`, the Potency result was “inactive”.

For the compound `C[C@H]1O[C@@H](n2cc(F)c(=O)[nH]c2=O)[C@H](O)[C@@H]1O`, the Potency result was “inactive”. The value for `CCCCC1CCCCC(=O)O1` (stereo not given) was “inactive”; that for `O=C(O)CCNC(=O)c1ccc(N=Nc2ccc(O)c(C(=O)O)c2)cc1` was “inactive”; that for `NC(=O)c1ncn([C@@H]2O[C@H](CO)[C@@H](O)[C@H]2O)c1O` was “inactive”.
